Screening data (PubChem)
An excerpt weighted towards active compounds, which were near 5.2% of everything screened.
Vif inh: HIV Vif inhibition; HEK293T cells, Vif self-association by quenched fluorescence, imaging, 24 h; inhibition, % at 7.49 µM; 340,000 compounds, 0.35% hits; AID 602346; in the data active = inhibition above about 50%, passing the limit was not always enough; inconclusive = no clear call, values can overlap the other calls; inactive = below about 31%
SKN-1 block: blocks SKN-1 activity in C. elegans; C. elegans VP596 Pgst-4::GFP/RFP ratio, acrylamide-induced, 24 h; AID 624304; inhibition, % at 21.8 µM; 360,000 compounds, 0.49% hits;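 active = interference check ratio from 0.5 to 1.5 plus GFP to RFP signal ratio inhibition reaching or exceeding a fixed threshold, cut at about 30% in these data, passing the limit was not always enough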
NadD inh: inhibitors of Staphylococcus aureus NadD; purified NadD enzyme, colorimetric absorbance read-out; inhibition, % at 20 µM; 360,000 compounds, 0.78% hits; in the data active = inhibition above about 26%
SMARCA2 act: increases SMARCA2 function in MMTV reporter cells | activation, % at 9.1 µM | MG213 cells, MMTV-luciferase reporter, dexamethasone, overnight | AID 652017 | 370,000 compounds, 1% hits; in the data active = activation above about 7.8%;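 also: 0% = vehicle wells and 100% = reference activator wells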
esBAF inh: blocks esBAF chromatin remodeling in mouse ES cells; Bmi1-luciferase knock-in reporter, 24 h; 100% = twice the neutral-well signal; reporter increase, % at 12.5 µM; 350,000 compounds, 2% hits; AID 602393; in the data active = activation above about 40%; inconclusive = no clear call, values can overlap the other calls;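 also: 0% = median of the plate's neutral control wells and 100% = double that signal; a rise in the Bmi1 reporter signal indicates esBAF inhibition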
NR3A LBD binder: NR3A (human) ligand-binding domain modulation; NR3A LBD differential scanning fluorimetry, Tm shift; 0% = protein alone, 100% = glycine-bound protein; 340,000 compounds, 2.5% hits; AID 1259313; Tm shift relative to glycine control, % at 25 µM;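 active = melting temperature shift of at least 10% of the positive control shift, at one fixed dose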
The depositor's hits bear a star; u = inconclusive; x = no result shown.

SMILES	Vif inh	SKN-1 block	NadD inh	SMARCA2 act	esBAF inh	NR3A LBD binder
CCN(CC)CCN(C(=O)CCS(=O)(=O)c1ccccc1)c1nc2cc(C)cc(C)c2s1	-4.4	14.5	-3.2	1.5	-6.0	5.2
O=C(Nc1ccc(N2CCCCC2)cc1)c1cccnc1	x	11.8	8.5	4.4	61.9*	-0.4
Cc1ccc(OCCSCc2nnc(NC(=O)Nc3cccc(Cl)c3)s2)cc1	-9.2	7.2	5.2	-0.9	x	13.9*
CO[C@@H]1CN(C)C(=O)c2ccc(NS(=O)(=O)c3ccccc3C)cc2OC[C@H](C)NC[C@@H]1C	x	x	x	x	10.2	x
Cc1cccc(NC(=S)NC(=O)c2oc3ccccc3c2C)n1	-7.4	3.6	3.6	4.4	49.2*	-2.2
CO[C@@H]1CN(C)C(=O)c2ccc(NS(C)(=O)=O)cc2OC[C@@H](C)N(C(=O)C2CCC2)C[C@H]1C	x	x	x	x	-2.3	x
COc1cc(/C=N/NC(=O)c2ccoc2C)ccc1O	-2.0	-8.4	-2.0	1.9	x	3.2
Cc1ccc(S(=O)(=O)N[C@@H]2CC[C@@H](CCn3cc(-c4cccc(F)c4)nn3)O[C@@H]2CO)cc1	x	x	x	x	0.9	x
COc1ccc(NC(=O)N(C)C[C@@H]2OCc3ccccc3-c3c(n(C)c4ccccc34)C(=O)N([C@@H](C)CO)C[C@@H]2C)c(OC)c1	x	x	x	x	16.8	x
Cc1cc(C)cc(C(=O)Nc2cccnc2Cl)c1	-0.7	0.5	-12.1	3.5	-5.0	-3.3
Nc1ccc2ccc(O)cc2c1	-5.0	19.6	10.2	3.3	38.1	4.8
Cc1ccc(C(c2nc3ccccc3[nH]2)n2c(-c3ccccc3)nc3ccccc32)cc1 (centres undefined)	-1.8	18.5	5.5	-0.1	70.0*	x
Cc1ccc(N2C(=O)/C(=C/c3cccnc3)SC2=S)cc1	x	-9.7	-4.3	-1.9	9.4	-0.8
c1ccc(-c2cccc(-c3ccccc3)n2)cc1	-2.8	30.8	1.3	-0.7	43.6*	-1.7
Clc1cccc(CSc2nnc(-c3c[nH]c4ccccc34)o2)c1	x	-25.0	-10.7	6.2	-1.0	15.7*
COc1ccc(N(C(=O)c2ccco2)C(C(=O)NC2CCCC2)c2ccncc2)cc1 (centres undefined)	18.6	18.7	0.1	-2.2	0.7	-0.4
COc1cc2c(cc1NC(=S)Nc1cccc(C)c1)oc1ccccc12	1.6	3.7	11.8	-2.1	x	26.1*
COc1ccc(NC(=S)N/C(=N/S(=O)(=O)c2ccc(C)cc2)c2ccccc2)cc1	4.0	-2.2	-3.0	3.5	58.8*	0.5
COc1cccc(-c2cn(CC[C@@H]3CC[C@H](NC(=O)CC4CC4)[C@H](CO)O3)nn2)c1	x	x	x	x	-4.3	x
COc1cc2c(cc1NC(=O)Nc1cccc(C)c1)oc1ccccc12	-2.7	-22.7	-6.6	-0.6	6.2	39.1*
COc1ccc(Cl)cc1NC(=O)NNC(=O)c1ccccn1	-2.3	2.3	-2.5	-2.9	3.8	77.3*
CCCC#Cc1cnc2c(c1)C(=O)N([C@H](C)CO)C[C@@H](C)[C@@H](CN(C)C(=O)Cc1ccncc1)O2	x	x	x	x	1.9	x
C[C@H]1CN([C@@H](C)CO)S(=O)(=O)c2ccc(C#CC3CCCC3)cc2O[C@@H]1CN(C)C(=O)Cc1ccncc1	x	x	x	x	9.2	x
C[C@@H]1CN([C@@H](C)CO)C(=O)c2cccc(NC(=O)Nc3ccc(C(F)(F)F)cc3)c2O[C@@H]1CN(C)C(=O)Nc1ccc(F)cc1	x	x	x	x	-2.7	x
Cc1ccccc1S(=O)(=O)Oc1ccc2ccc(O)cc2c1	8.0	-17.3	5.2	2.1	74.4*	-2.2
SMILES	Vif inh	SKN-1 block	NadD inh	SMARCA2 act	esBAF inh	NR3A LBD binder
FC(F)(F)COc1nc(OCC(F)(F)F)nc(N2CCN(c3ccccc3)CC2)n1	11.9	-1.9	-3.0	-0.6	-6.3	12.0*
CCOc1ccc(CCN2C(=O)C(=O)N([C@@H](CC(C)C)CN3CCC[C@@H]3CN3C(=O)C(=O)NC[C@@H]3Cc3ccccc3)C[C@@H]2Cc2ccc(O)cc2)cc1	x	12.4	20.6	1.0	4.0	-4.1
C[C@@H]1CN([C@H](C)CO)C(=O)c2cc(C3=CCCC3)cnc2O[C@@H]1CN(C)C(=O)Nc1cccc(F)c1	x	x	x	x	5.0	x
O=C(CC1CC1)Nc1ccc2c(c1)[C@H]1C[C@@H](CC(=O)N3CCOCC3)O[C@@H](CO)[C@H]1O2	x	x	x	x	2.4	x
CC1Nc2ncnc(N3CCN(c4ccccc4)CC3)c2N(Cc2ccc(Cl)cc2)C1=O (centres undefined)	-8.1	8.5	13.7	-1.4	-6.1	-5.0
O=C(N/N=C/c1ccc(F)cc1)c1cccc(NC(=O)c2ccc(F)cc2)c1	11.8	-2.8	8.6	5.5	32.6	32.8*
O=C(NCCc1ccc(Cl)cc1)Nc1ccc(Cl)cc1	11.0	22.1	-7.9	3.7	x	20.1*
Cc1cccc(C)c1OCc1cc(C(=O)N2CCN3CCCC3C2)no1 (centres undefined)	-4.5	3.2	-1.4	1.0	6.8	12.6*
COCCNC(=O)[C@@H]1[C@@H](CO)[C@@H]2Cn3c(ccc(C4=CCCCC4)c3=O)[C@H]1N2C(=O)C1CCC1	x	x	x	x	-1.2	x
O=C(Nc1ccc(F)cc1F)c1ccc2ncsc2c1	-23.5	17.7	1.7	2.1	66.9*	1.3
COC(=O)[C@H](CCSC)NC(=O)Nc1cc(C)ccc1C	10.6	-3.9	5.4	-1.4	-7.2	2.0
COc1c(Cl)cc(Cl)cc1C(=O)Nc1ccc(NC(=O)c2cccs2)cc1	-1.9	17.4	2.1	2.0	-7.6	213.9*
CCOc1ccccc1C(=O)Nc1ccc(-n2nncc2C(C)(C)C)cc1	-8.5	35.1*	-1.7	1.4	4.4	-5.2
CO[C@H]1CN(C)C(=O)c2ccc(NC(C)=O)cc2OC[C@@H](C)N(Cc2nccs2)C[C@@H]1C	x	x	x	x	-0.1	x
COc1c(Cl)cc(Cl)cc1/C=N/NC(=O)c1nnn(-c2nonc2N)c1CN1CCC(C)CC1	9.8	8.0	29.6	-1.6	-10.1	12.2*
O=C(Cc1ccccc1)N/N=C/c1cc(Br)cc(Br)c1O	-7.7	4.0	1.6	-1.9	-2.6	11.5*
C[C@H]1CN([C@@H](C)CO)C(=O)c2cccc(NS(=O)(=O)c3cn(C)cn3)c2O[C@H]1CN(C)S(=O)(=O)c1ccc(Cl)cc1	x	x	x	x	3.1	x
O=C(C[C@H]1CC[C@H](NS(=O)(=O)c2ccccc2)[C@@H](CO)O1)N1CCc2ccccc2C1	x	x	x	x	-0.7	x
CCOC(=O)/C(=N\Nc1ccc(Cl)cc1)c1csc(Nc2ccccc2)n1	10.8	-8.9	-8.1	-2.5	x	26.7*
C[C@H]1CN([C@@H](C)CO)C(=O)Cc2cc(NC(=O)Nc3ccccc3)ccc2O[C@@H]1CN(C)Cc1ccc(C(=O)O)cc1	x	x	x	x	-0.8	x
CN1C(=O)/C(=C/c2ccc(C(=O)Nc3ccc(O)cc3C(=O)O)cc2)SC1=S	-21.4	21.9	40.3*	1.1	5.5	-1.6
COc1cc(C2N=C(c3ccccc3)NO2)cc(Br)c1O (centres undefined)	3.4	3.5	2.5	3.8	10.8	-0.1
COc1ccc(NS(=O)(=O)c2ccc(O)c(NC(=O)c3ccc(S(=O)(=O)N4CCCCCC4)cc3)c2)cc1	-8.8	11.3	29.4	-4.6	x	16.1*
Nc1nn2c(-c3ccccc3)cc(=O)[nH]c2c1N=Nc1ccc(O)cc1	-6.8	21.1	24.2	2.0	2.4	26.9*
C[C@@H]1CN([C@H](C)CO)C(=O)c2cc(NS(=O)(=O)c3ccc(F)cc3)ccc2O[C@@H]1CN(C)Cc1ccc(Cl)c(Cl)c1	2.9	0.7	-2.0	-5.9	-5.0	13.2*
COc1ccc(CN(C(=S)Nc2ccccc2)C2CC(=O)N(c3ccccc3)C2=O)cc1 (centres undefined)	3.5	3.9	-2.7	-2.3	x	37.4*
COc1ccc2ccccc2c1/C=N/Nc1cccc(C(=O)O)c1	19.7	15.2	3.1	1.0	65.9*	1.0
O=C(NC1CCCC1)c1cc(-c2ccc(Cl)cc2)on1	-0.6	7.6	2.6	5.2	43.8*	-3.5
O=C(C[C@H]1C[C@H]2c3cc(NC(=O)NC4CCCCC4)ccc3O[C@H]2[C@H](CO)O1)NCC1CC1	x	x	x	x	-2.0	x
